# Laboratory results as given in the supplement of paper PMC10981050.
# Counter-ions that a name gives are not always drawn.
# Tested on: MARIMO
# Assay: cell viability relative to vehicle control; higher = less cytotoxic
# Details: 10 µM; SRSF2 genotype: SRSF2 P95H/wt
# Method in brief: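 CRISPR-edited mutant clones and isogenic wild-type clones from four leukaemia lines were screened against Selleck bioactive, kinase and epigenetic probe libraries, with identity-inconsistent compounds excluded. Each compound was acoustically dispensed at a single 10 µM dose into 384-well plates holding 2000 cells in 50 µL medium per well. After 48 h the supernatant was removed and CellTiter-Glo luminescence was read. Viability was expressed as percent of the on-plate vehicle control and analysed in Genedata Screener.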
row,SMILES,cell viability [%]
1,Oc1ccc(OCc2ccccc2)cc1 [Monobenzone (Benoquin)],53.8
2,CNCCCC12CCC(c3ccccc31)c1ccccc12 [Maprotiline hydrochloride],65.2
3,O=C(O)[C@H]1O[C@@H](Oc2cc3oc(-c4ccc(O)cc4)cc(=O)c3c(O)c2O)[C@H](O)[C@@H](O)[C@@H]1O [Scutellarin],100
4,Cn1nnc(-c2ccc(-c3ccc(N4C[C@H](COP(=O)(O)O)OC4=O)cc3F)cn2)n1 [Tedizolid Phosphate],88.8
5,Cc1onc(-c2c(F)cccc2Cl)c1C(=O)N[C@@H]1C(=O)N2[C@@H]1SC(C)(C)[C@@H]2C(=O)O [Flucloxacillin sodium],100
6,CC(=O)Nc1ccccc1 [Acetanilide (Antifebrin)],106
7,CCOC(=O)c1c(C)n(C)c2ccc(O)cc12 [Mecarbinate],97.3
8,CC#CC(=O)N1CCC[C@H]1c1nc(-c2ccc(C(=O)Nc3ccccn3)cc2)c2c(N)nccn12 [Acalabrutinib (ACP-196)],101
9,CN/C(=N\CCSCc1nc[nH]c1C)NC#N [Cimetidine (Tagamet)],102
10,CCCC1O[C@@H]2C[C@H]3[C@@H]4CCC5=CC(=O)C=C[C@]5(C)[C@H]4[C@@H](O)C[C@]3(C)[C@]2(C(=O)CO)O1 (stereo partly specified) [Budesonide],97.6
11,CO/N=C1\C[C@]2(C[C@@H]3C[C@@H](C/C=C(\C)C[C@@H](C)/C=C/C=C4\CO[C@@H]5[C@H](O)C(C)=C[C@@H](C(=O)O3)[C@]45O)O2)O[C@H](/C(C)=C/C(C)C)[C@H]1C [Moxidectin],54.6
